In all, about 150,000 compounds went through this assay and about 540 (0.36%) showed an effect of 50% or more. The list comes from a sample in which strong results are over-represented; it also holds similar structures and randomly drawn compounds.
test system: Plasmodium falciparum; test: Primary screen in NF54 nanoGlo assay, in single point, at 2uM, 72h; a lower Z score goes with more inhibition; type: functional, Erythrocyte; details: timepoint 72 hour

| SMILES | % Inhibition [%] | Z score |
| --- | --- | --- |
| Cc1ccc2nc(CN3CCS(=O)(=O)C(C)C3C)cn2c1 (centres undefined) | -13 | 1.17 |
| Cc1ccc(N2CCOCC2)c(NC(=O)C2CCCCC2)c1 | -1 | 0.12 |
| COCC(O)CN1CCC(NC2CCCc3cc(F)ccc32)CC1 (centres undefined) | 1 | -0.12 |
| COc1ccc2nc(O)c(CCC(=O)N3CCCC3)cc2c1 | -20 | 3.74 |
| Oc1cc(-c2ccc(F)cc2)nn1-c1nc2ccccc2[nH]1 | 36 | -4.09 |
| Cc1cccc(NC(=O)C2C(=O)N[C@]34CCCCC3C2c2ccccc2O4)c1 (some centres undefined) | 2 | -0.27 |
| CC(C)CCn1c(=O)c(-c2ccc3ccccc3n2)cc2ccccc21 | -1 | 0.07 |
| Cc1cc2ncc(-c3nc([C@H]4CCOC(C)(C)C4)no3)c(C)n2n1 | -5 | 0.67 |
| C[C@@H](c1cccnc1)N(C)Cc1nc2c(s1)CCC2 | -18 | 3.45 |
| COc1ccc2cc1Oc1cccc(c1)CO[C@H]1CCN(C(=O)CN3CCC(O)CC3)C[C@H]1NC(=O)CC2 | -23 | 2.88 |
| C#CCOCC(O)CN(Cc1c(-c2ccccc2)noc1N1CCC(C)CC1)CC1CCCO1 (centres undefined) | 59 | 1.43 |
| CC1CCN(Cc2ccc(-c3ncnn3C(C)(C)C)o2)CC1 | -6 | 1.14 |
| O=C1C2CCCCN2C(=O)N1CC(O)COc1ccc(F)cc1 (centres undefined) | -5 | 0.77 |
| Oc1nc(-c2cccc(C(F)(F)F)c2)sc1-c1ccccc1 | 59 | 0.06 |
| Cc1ccc(-c2nc(CC(=O)N3CCC(C(C)(C)C)C(O)C3)cs2)o1 (centres undefined) | -3 | 0.35 |
| CCn1cnc2c(-c3ccccc3)cn(CC(=O)NCc3ccco3)c2c1=O | -9 | 1.31 |
| C[C@H](NC(=O)c1cc(C(F)(F)F)n[nH]1)c1n[nH]c(N)n1 | -2 | 0.47 |
| Cc1cc(NC(=O)c2ccccn2)n(-c2nc3ccccc3o2)n1 | 89 | -10.15 |
| CN1CCCN(c2ccc(NC(=O)c3nn(-c4ccccc4)c(=O)c4ccccc34)cc2F)CC1 | 82 | -6.28 |
| CCc1nnc(NCC(C)(C)CCS(C)(=O)=O)c(C#N)c1CC | 2 | -0.31 |
| Cc1ccc(CS(=O)(=O)N2CCC3CCN(C)CC32)c(F)c1 (centres undefined) | -7 | 1.13 |
| COc1ccc(CCn2c(N)c(-c3nc4ccccc4s3)c3nc(C#N)c(C#N)nc32)cc1OC | -5 | 0.86 |
| COc1ccccc1N1CCN(C(=O)c2nnn(-c3ccccc3Cl)c2-c2cccnc2)CC1 | 50 | -6.51 |
| CCc1ccc(-c2cnc3ccccc3n2)cc1NC(=O)[C@@H](NS(=O)(=O)c1ccccc1)C(C)C | 4 | -0.61 |
| COCCN1CCC(CN(Cc2ccncc2)Cc2nc3ccc(F)cc3[nH]2)CC1 | 0 | 0.04 |
| Cc1cc(NC(=O)C2CCC(C3CC3)CC2)n2ncnc2n1 (centres undefined) | -7 | 0.83 |

| SMILES | % Inhibition [%] | Z score |
| --- | --- | --- |
| COc1cc(C(=O)Nc2nc(C)nn2C)ccc1Cl | -9 | 1.22 |
| C[C@@H](CNc1nc(-c2ccccc2)nc2ccccc12)N1CCOCC1 | -9 | 1.51 |
| Cc1ccc(NC(=O)Cn2cc(S(=O)(=O)N3CCCCCC3)ccc2=O)c(C)c1 | -2 | 0.3 |
| COc1ccc(C2=C[C@@H](c3cccc(OC)c3)n3ncc(C(=O)Nc4ccccc4)c3N2)cc1 | 6 | -0.59 |
| COc1ccc(Cl)cc1N(Cc1ccccc1)Cc1ccccc1 | -2 | 0.32 |
| Cc1sc2ncnc(Nc3ccc4c(c3)OCO4)c2c1C | -3 | 0.37 |
| CC1(C#N)CCN(Cc2cc(C(C)(C)C)[nH]n2)CC1 | 4 | -0.56 |
| Oc1cccc(CN[C@H]2CCCc3occc32)c1Cl | 78 | -12.81 |
| COc1ccccc1COC(=O)Nc1c(C)nn(C)c1Cl | 2 | -0.32 |
| CCOC(=O)c1cnc(N2CCN(Cc3cccnc3)CC2)s1 | -2 | 0.17 |
| CC(C)c1cc(CN(Cc2cc(C(C)C)c(O)c(C(C)C)c2)C2CCCCC2)cc(C(C)C)c1O | 95 | -12.83 |
| COC(=O)[C@H](CS(=O)(=O)Nc1cc(C)n(C)n1)c1ccccc1 | 3 | -0.46 |
| CCCN1CCn2nc(-c3nc4cc(OC)ccc4[nH]3)cc2C1 | -3 | 0.27 |
| CC(NCC(C)N1CCOCC1C)c1cnn(C(C)C)c1 (centres undefined) | 1 | -0.14 |
| COCCCn1c(NS(=O)(=O)c2ccc3ccccc3c2)c(S(=O)(=O)c2ccc(C)cc2)c2nc3ccccc3nc21 | 57 | -8.33 |
| COc1ccc(NC(=O)C2(N(Cc3ccccc3)C(=O)Cn3nnc4ccccc43)CCCCC2)cc1 | 44 | -1.28 |
| Fc1ccccc1N1CCN(C2CCN(Cc3c[nH]c4ccccc34)CC2)CC1 | 67 | -0.71 |
| CCOC1(c2nc(Cc3conc3C)no2)CCCC1 | 6 | -0.78 |
| Fc1ccccc1N1CCN(C2CCN(Cc3ccncc3)CC2)CC1 | 20 | -2.44 |
| CN1C(=O)C2(CCN(C(=O)CN3C(=O)OC(C)(C)C3=O)CC2)c2ccccc21 | -7 | 0.88 |
| CN(C)Cc1cc(CN(C)C)c(O)c(CCc2ccccc2)n1 | 7 | -1.36 |
| CCCc1cnc(C)nc1-c1ccnc2c1ccn2C | -4 | 0.73 |
| O=C1c2ccccc2C(c2ccc(NC(=O)c3cccc4ccccc34)cc2)(c2ccc(NC(=O)c3cccc4ccccc34)cc2)c2ccccc21 | 95 | -13.49 |
| Cc1cc(C)cc(-c2cc3nc(C)cc(N4CCC(C(=O)Nc5ccc(C)c(Cl)c5)CC4)n3n2)c1 | 36 | 1.15 |
| Cc1oc(-c2ccc(C(=O)NCCN(C)C)cc2)nc1CN1CCc2ccccc21 | -14 | 1.84 |
| CCc1nn(C)c(OC)c1CNC(=O)N[C@@H]1Cc2ccccc2[C@H]1O | -13 | 1.27 |
